Screens from PubChem.
KB-3-1 tox – qHTS assay for MDR1-selective chemotherapeutics: Primary screen using the parental adenocarcinoma cell KB-3-1 | actives 1.4% (n = 400,000) | KB-3-1 viability, CellTiter-Glo ATP luminescence, 72 h | Potency, µM (series often up to 46.1 µM), most hits filed as cytotoxic; also: % is scaled to controls: 0 for no effect and ±100 for the full control effect; nearly all actives have a fitted effect of over 60% in size
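Screening of KB-3-1 cells (DMEM, 10% FBS, phenol-red free) ran from lowest to highest compound concentration; after 72 h at 37 °C viability was read luminescently and curves fitted.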
KB-V1 MDR tox – qHTS assay for MDR1-selective chemotherapeutics: Primary screen using the drug-selected MDR subline cells KB-V1 | actives 3.4% (n = 400,000) | AID 1347076, 2019 | Potency, µM (series often up to 46.1 µM), usual class: cytotoxic | KB-V1 MDR cells viability, CellTiter-Glo, 72 h; also: % is scaled to controls: 0 for no effect and ±100 for the full control effect; nearly all actives have a fitted effect of over 60% in size
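Drug-selected KB-V1 cells, grown in DMEM lacking phenol red with 10% FBS, receive compound titrations; after three days at 37 degrees C, surviving cell ATP is quantified by CellTiter-Glo luminescence and responses normalized and curve-fitted.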
MCF10A rereplic – A quantitative high throughput screen for small molecules that induce DNA re-replication in MCF 10a normal breast cells. MCF 10A DNA re-replication, Hoechst nuclear intensity, 48 h. Potency, µM (doses to about 46.1 µM), without a hit: at the top dose activity, positive = re-replication, actives largely listed as activators. actives 2.9% (n = 350,000); also: % of control where 0% means no effect; nearly all actives have a fitted effect of over 50% in size
SW480 rereplic – A quantitative high throughput screen for small molecules that induce DNA re-replication in SW480 colon adenocarcinoma cells | SW480 DNA re-replication, Hoechst DNA content imaging, 48 h | Potency, µM (highest dose often 46.1 µM), inactives show at the highest dose re-replication activation, usual class: activators | actives 1.8% (n = 340,000); also: % of control where 0% means no effect; nearly all actives have a fitted effect of over 55% in size
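250 cells/well; 23 nL cpd via pin tool; 48 hr, 37 C, 5% CO2; Hoechst 40 min; imager read of total nuclear intensity, ex 405/em 500-530 nm.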
TSG101-PTAP inh – qHTS Assay for Iinhibitors of HIV-1 Budding by Blocking the Interaction of PTAP/TSG101. 340,000 tested, under 10 active. AID 493005, 2010. Tumor susceptibility gene 101 protein (Homo sapiens), Q99816. Fluorescence polarization, FITC-PTAP peptide / Tsg101 binding. Potency, µM (top dose mostly 115 µM), without a hit: top-dose activity change, negative = inhibition, actives largely listed as inhibitors; active = well fitted inhibition curve with a large enough effect in the main read-out, with a control signal flat, not every such curve was filed as active; inconclusive = small, poorly fitted or top-dose-only effect, or effect the other way, or a change in a side signal; inactive = no such curve, though single readings can be large or run the other way; also: % of control where 0% means no effect
Target sequence (Q99816 whole entry, looked up): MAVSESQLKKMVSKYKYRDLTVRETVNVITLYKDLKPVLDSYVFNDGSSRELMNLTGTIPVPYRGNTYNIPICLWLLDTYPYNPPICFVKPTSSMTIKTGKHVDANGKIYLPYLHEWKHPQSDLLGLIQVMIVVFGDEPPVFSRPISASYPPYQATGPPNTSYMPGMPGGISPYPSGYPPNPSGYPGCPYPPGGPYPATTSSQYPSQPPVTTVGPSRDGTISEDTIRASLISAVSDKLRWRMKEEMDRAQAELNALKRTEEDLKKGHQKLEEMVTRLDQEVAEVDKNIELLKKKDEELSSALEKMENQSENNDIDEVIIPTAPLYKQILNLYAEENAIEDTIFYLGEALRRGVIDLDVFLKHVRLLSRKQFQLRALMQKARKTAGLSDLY
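FP read-out: FITC-PTAP peptide, 50 nM final, binding Tsg101 binding domain, 10 uM final; 20 min, r.t.; 10 mM HEPES pH 7.5, 0.15 M NaCl, 0.01% Tween 20, 3 mM EDTA, 0.1 mM TCEP.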
PINK1 modulator – A Quantitative High throughput Screen to Identify Chemical Modulators of PINK1 Expression | PINK1 immunofluorescence, high-content cytometry, 24 h | Potency, µM (titrated, usually from 76.6 µM), inactives show at the highest dose activation (PINK1 increase), actives largely listed as activators | actives 0.2% (n = 410,000) | AID 624263, 2012; active = well fitted activation curve with a large enough effect; inconclusive = small, poorly fitted or top-dose-only effect; cell line not stated here; also: % of control where 0% means no effect; nearly all actives have a fitted effect of over 65% in size
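Readout is PINK1 immunofluorescence, quantified alongside mitochondrial, cell and nuclear markers by laser-scanning microplate cytometry. Cells from a stable line were exposed to compound titrations (5 concentrations) for 24 hours, with CCCP controls.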
Starred values were filed as active, the others as inactive; i = inactive; ? = inconclusive; nt = no result shown; [ ] = remark or other dose. A selection: hits, their analogues and other compounds. The true share with any hit is near 6.8%. Unless noted, calls follow the shape of the dose curve; as a rule, active = well fitted curve in the direction sought with a large enough effect; inconclusive = small, poorly fitted or top-dose-only effect, or another doubt; inactive = no such curve, though single readings can be large; an effect the other way counts as inactive or inconclusive. Potency is read from the fitted curve at half-maximal effect.

SMILES | KB-3-1 tox | KB-V1 MDR tox | MCF10A rereplic | SW480 rereplic | TSG101-PTAP inh | PINK1 modulator
O=c1cc(-c2ccccc2)nc2c(-c3ccccc3)c(C(F)(F)F)[nH]n12 | i | ? | 8.2µM* | ? | -5.9% | ?
Oc1ccc(Br)cc1C1C=C(c2ccc3c(c2)OCO3)NC(c2cccc(F)c2)N1 (stereo not given) | nt | nt | nt | nt | nt | 4.6%
Cc1nnc2c3ccccc3c(-c3cccc4ccccc34)nn12 | i | 11.6µM* | ? | -1.7% | -4.2% | 13.9%[38.3 µM]
COc1cc2oc(=O)cc(-c3ccc(-c4ccc(N(C)C)cc4)cc3)c2c(OC)c1OC | i | i | 1.03µM* | -27.2% | 13.6% | ?
CC(C)OC(=O)c1c(-c2ccc(C(C)C)cc2)csc1NC(=O)C1CCCO1 (stereo not given) | ? | ? | 18.4µM* | 13.2% | -0.3% | 6.0%
Cc1ccc(C)c2c1CCC(=Cc1ccccc1[N+](=O)[O-])C2=O | i | i | nt | nt | nt | 4.7%
CC(C)(C)c1ccc(-n2ncc3c2CCCC3NC(=O)CN2CCCC2=O)cc1 (stereo not given) | ? | 8.2µM* | 8.1% | -2.4% | -4.7% | 0.8%
COc1ccc(/C=N/Nc2nonc2N)cc1OC | ? | ? | -4.5% | -3.4% | -6.4% | -1.3%
Cc1cccn2c(=O)c3cc(C#N)c(=NC(=O)c4cccs4)n(CCCOC(C)C)c3nc12 | i | ? | ? | 20.6µM* | -4.4% | 0.7%
CCC1(C2CCN(Cc3ccccc3Cl)CC2)NC(=O)N(CC2COc3ccccc3O2)C1=O (stereo not given) | nt | nt | nt | nt | nt | 1.0%
O=C(Nn1c(Cc2cccs2)nc2ccccc2c1=O)c1ccc(F)c(F)c1 | i | i | -1.4% | -2.2% | -4.8% | -2.2%
Cc1ccc(C)c(S(=O)(=O)N2CCN(C(=O)C3CCN(C(=O)c4ccc(F)cc4)CC3)CC2)c1 | i | 7.31µM* | 0.5% | -7.7% | -2.3% | -0.5%
COc1ccccc1Cn1c(/C=C/c2ccccc2)nc2ccccc21 | 16.4µM* | 5.17µM* | ? | ? | 0.7% | ?
CCN(Cc1ccccc1)C(=O)C(CC(C)C)NS(=O)(=O)c1ccc2c(c1)CCN2C(C)=O (stereo not given) | i | i | nt | nt | nt | 0.9%
CCn1nc(C)c2c(-c3ccccc3)cc(=O)n(C(C)C(=O)NCCc3ccc(OC)c(OC)c3)c21 (stereo not given) | i | i | nt | nt | nt | 3.6%
COc1ccc(NC(=O)CCS(=O)(=O)c2cc3c4c(c2)CCN4C(=O)CC3)c(OC)c1 | i | i | nt | nt | nt | -1.5%
O=C(c1ccccc1)c1ccc(Cn2cc(CCCO)nn2)cc1 | i | i | 7.9% | -12.2% | -0.5% | 0.0%
Cc1cc(C(=O)N/N=C/c2c(C)nn(-c3ccccc3)c2C)n[nH]1 | i | i | 3.3% | -4.0% | 1.3% | -0.2%
OCc1ccnc2c(O)cccc12 | ? | ? | 5.17µM* | 1.16µM* | -0.5% | 6.0%
N#Cc1ccc(C(=O)Nc2cc(-c3ccc(F)cc3)nn2-c2ccccc2)cc1 | i | i | 9.5% | -29.8%[9.22 µM] | -0.3% | 10.9%
COC(=O)N1C(=O)[C@@](c2ccc(OC)cc2)(C(C)C)N1C(=O)OC | i | i | ? | 20.6µM* | -3.7% | -0.1%
O=c1c(Br)ccc(Br)cc1Br | 6.51µM* | i | ? | ? | -3.9% | 3.5%
COc1ccc(-n2c(C)cc(/C=C3\SC(=S)NC3=O)c2C)cc1 | i | i | 9.9% | -4.1% | -0.2% | 31.6µM*
O=C(Nc1ccc(Br)c2ccccc12)c1ccc2ccccc2c1O | i | i | 3.26µM* | 2.2% | -2.5% | 25.1µM*
CC(=O)Nc1nc(-c2ccc3c(c2)OCO3)cs1 | i | i | 2.4% | -0.7% | 1.9% | 3.9%
SMILES | KB-3-1 tox | KB-V1 MDR tox | MCF10A rereplic | SW480 rereplic | TSG101-PTAP inh | PINK1 modulator
CCc1ccccc1NC(=O)Cn1c(=O)n(CCCCCC(=O)NCc2ccc(C)cc2)c(=O)c2sccc21 | ? | i | nt | nt | nt | 3.5%
O=C(Cc1ccccc1[N+](=O)[O-])NCCC1=CCCCC1 | i | i | 4.6% | 6.8% | 0.2% | -0.3%
COc1ccccc1NC(=O)N1CC=C(c2c[nH]c3ccccc23)CC1 | nt | nt | nt | nt | nt | -1.1%
O=C1OCC/C1=C\c1ccc2c(c1)OCO2 | i | i | 8.3% | 9.8% | 0.6% | 0.5%
CC(=O)Nc1ccc(NC(=O)C2Cc3c(-c4ccc5c(c4)OCO5)ccnc3O2)cc1 (stereo not given) | i | i | nt | nt | nt | 2.4%
COC(=O)C=CC(=NNc1ccccc1)c1ccccc1 | i | i | 18.4µM* | ? | -2.9% | 6.8%
COc1ccc(/C(C)=N/NC(=O)CNC(=O)c2cccs2)cc1OC | i | i | -4.2% | -174.1% | -2.0% | 2.0%
CCOC(=O)C1CCCN(C(=O)/C=C/c2ccc(Cl)cc2)C1 (stereo not given) | i | i | -5.5% | -10.8% | -7.4% | -1.6%
C/C(=N\NC(=O)c1ccc(N/N=C(\C)c2ccc(O)cc2)cc1)c1ccc(O)cc1 | i | i | 20.6µM* | 8.8% | 0.5% | 0.0%
COc1ccc(CCNC(=O)c2cc(-c3ccncc3)nc3c(Cl)cccc23)cc1OC | i | 23.1µM* | 4.9% | -6.8% | -3.0% | -0.4%
Cc1nc2cc(C(=O)NCCC3=CCCCC3)ccc2n1-c1ccc(Br)cc1 | i | i | nt | nt | nt | -1.0%
O=C(c1ccccc1Br)N1CCC(c2nc3ccccc3s2)CC1 | i | i | 20.9% | 6.6% | -6.4% | 2.5%
O=c1/c(=C\c2ccc3c(c2)OCO3)sc2n1CCCN=2 | i | 13µM* | 11.3% | 7.7% | -4.1% | -1.5%
CC(=O)Nc1ccc(NC(=O)CC2Sc3ccccc3NC2=O)cc1 (stereo not given) | i | ? | nt | nt | nt | -0.9%
COc1ccc(CN2CCN(C(=O)CCC(=O)c3ccc(C)s3)CC2)cc1OC | i | 4.11µM* | 11.0% | -3.1% | 1.3% | 1.4%
Cc1ccc2nc(Cl)c(/C=C/C(=O)c3ccco3)cc2c1 | ? | i | ? | -3.4% | 0.5% | 0.7%
Cc1ccc(/C=C/C(=O)N2CCCC(C)C2)cc1 (stereo not given) | i | 16.4µM* | ? | -41.6% | -2.7% | 2.8%
COc1ccc(N2CCN(Cc3cccn3-c3nnc(N4CCN(C5CCCCC5)CC4)s3)CC2)cc1 | i | i | nt | nt | nt | -5.5%
CCOc1nc(SCCOc2ccc(Cl)cc2Cl)nc(N(C)C)n1 | i | 20.6µM* | 110.3% | -1.9% | 0.6% | 5.6%
